In PubChem BioAssay (NCATS) one finds Potency and max response data, which are given here for 26 molecules.

Test [1] has as its target T1, Hexokinase-4 (Homo sapiens) + Glucokinase regulatory protein (Homo sapiens) (UniProt P35557+Q14397). The test can be described thus: qHTS assay for inhibitors of recombinant human GCK-GKRP interaction: ADP-Glo assay (AID 743206).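 Note: plate controls were DMSO plus enzyme for no effect and no enzyme for full effect.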 The gist of the method: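 GST-GCK and FLAG-GKRP (15 nM each in the dispensed mix, with 2 uM S6P) react with 0.4 mM ATP and 5 mM glucose (final) in Hepes pH 7.6 for 60 min at room temperature. ADP is measured by ADP-Glo luminescence.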

Test [2] addresses T1, Hexokinase-4 (Homo sapiens) + Glucokinase regulatory protein (Homo sapiens). As to the kind of experiment: qHTS assay for inhibitors of recombinant human GCK-GKRP interaction: HTRF assay (AID 743207).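 Note: 0% = DMSO with GCK present and -100% = DMSO wells lacking GCK.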 The method in brief: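 5 nM GST-GCK + 5 nM FLAG-GKRP + 2 uM S6P, pH 7.1 buffer (25 mM Hepes, 2 mM MgCl2, 25 mM KCl, 1 mM DTT, Tween/BSA); pin-transferred cpd; anti-FLAG XL665/anti-GST K; 60 min RT; HTRF.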

The nature of test [3]: qHTS assay for measurement of the activity of small molecule inhibitors on Zika virus induced Caspase-3 activity in human iPSC derived neural progenitor cells (hNPCs) (AID 1224857). Note: % of control where 0% means no effect; nearly all actives have a fitted effect of over 65% in size. The method in brief:
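Percent inhibition of virus-induced caspase-3/7 luminescence (Caspase-Glo), scaled between uninfected cells and Zika-infected cells. hNPCs received compound 1 hr before ZIKV at 2 FFU/cell, with 6 hours infection at 37 C.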

Test [4] is described as follows: qHTS assay for measurement of the activity of small molecule inhibitors on Zika virus induced Caspase-3 activity in human astrocytoma cells (AID 1224859).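 Note: plate controls were ZIKV-infected untreated cells for no effect and uninfected cells for full effect.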 The gist of the method: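 Luminescent caspase-3/7 read-out (30 min reagent, room temperature) in human SNB-19 cells infected 6 h with ZIKV (2 FFU/cell) after 1 h compound pre-incubation; Data were normalised to uninfected and infected wells.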

Test [5] in a line: Natriuretic polypeptide receptor (hNpr1) antagonism - Pilot counterscreen GloSensor control cell line (AID 1347045; calls by dose curve; note: potency is the fitted concentration of half-maximal effect). The gist of the method:
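HEK293 cells carrying the GloSensor cGMP sensor (GIP/pGS-40F) were loaded with 2% GloSensor reagent for 2 h, exposed to compounds for 30 min, and then stimulated with 50 uM sodium nitroprusside for 20 min at room temperature.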

The target in test [6] is Atrial natriuretic peptide receptor 1 (Homo sapiens) (UniProt P16066). As to the kind of experiment: Natriuretic polypeptide receptor (hNpr1) antagonism - Pilot screen (AID 1347049; calls by dose curve;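 note: agonist-evoked cGMP luminescence read 20 min after hNppA addition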; note: potency is the fitted concentration of half-maximal effect). The method in brief: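 HEK293 cells expressing hNpr1 and GloSensor cGMP luciferase, 1500/well, loaded with 2% GloSensor reagent 2 h, compound 30 min at room temperature; luminescence read before and 20 min after 0.1 nM hNppA stimulation.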
Sequence of Atrial natriuretic peptide receptor 1 (Homo sapiens) (P16066 whole entry, looked up): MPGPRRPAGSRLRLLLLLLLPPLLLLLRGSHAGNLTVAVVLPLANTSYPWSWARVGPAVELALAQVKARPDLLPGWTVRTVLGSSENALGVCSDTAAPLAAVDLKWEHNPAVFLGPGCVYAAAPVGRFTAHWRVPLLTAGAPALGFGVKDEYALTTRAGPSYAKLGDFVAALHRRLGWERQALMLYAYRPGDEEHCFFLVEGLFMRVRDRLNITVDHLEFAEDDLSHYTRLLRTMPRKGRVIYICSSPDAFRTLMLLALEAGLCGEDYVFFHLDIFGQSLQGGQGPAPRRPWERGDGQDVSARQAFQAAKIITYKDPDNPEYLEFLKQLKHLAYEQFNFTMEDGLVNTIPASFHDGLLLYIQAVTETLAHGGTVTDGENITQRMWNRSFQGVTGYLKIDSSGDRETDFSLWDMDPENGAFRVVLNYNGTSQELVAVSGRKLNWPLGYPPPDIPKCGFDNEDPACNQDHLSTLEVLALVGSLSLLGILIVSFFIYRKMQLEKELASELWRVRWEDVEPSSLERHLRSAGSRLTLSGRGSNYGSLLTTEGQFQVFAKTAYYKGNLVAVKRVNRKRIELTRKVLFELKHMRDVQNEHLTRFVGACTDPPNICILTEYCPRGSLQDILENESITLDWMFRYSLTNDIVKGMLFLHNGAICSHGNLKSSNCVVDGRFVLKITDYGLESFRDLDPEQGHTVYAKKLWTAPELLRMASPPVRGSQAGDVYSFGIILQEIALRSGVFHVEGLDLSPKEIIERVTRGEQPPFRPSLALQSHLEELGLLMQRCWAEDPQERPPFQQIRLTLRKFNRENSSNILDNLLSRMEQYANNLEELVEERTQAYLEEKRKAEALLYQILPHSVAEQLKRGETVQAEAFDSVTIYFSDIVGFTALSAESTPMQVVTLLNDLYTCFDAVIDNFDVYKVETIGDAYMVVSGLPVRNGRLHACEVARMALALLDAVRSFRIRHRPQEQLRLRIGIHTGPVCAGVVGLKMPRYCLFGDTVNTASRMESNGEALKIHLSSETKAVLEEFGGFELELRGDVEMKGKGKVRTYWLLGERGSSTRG

Test [7] can be described thus: NS1 protein of Zika virus - qHTS assay to identify small molecule inhibitors in human HEK 293 cells (AID 1347053).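 Note: series mostly up to about 46 µM; plate controls were infected untreated cells for no effect and uninfected cells for full effect; nearly all actives have a fitted effect of over 55% in size.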 The gist of the method:
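HEK 293; 20 h pre-culture, 37 C/5% CO2; cpd 1 h pre-infection; ZIKV MR766, MOI = 0.5, 24 h, 37 C; TR-FRET NS1 readout (two anti-NS1 Abs); norm. to no-virus vs infected.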

Test [8] has as its target Atrial natriuretic peptide receptor 2 (Homo sapiens) (UniProt P20594). The test can be described thus: Natriuretic polypeptide receptor (hNpr2) antagonism - Pilot subtype selectivity assay (AID 1347050; calls by dose curve; note: potency is the fitted concentration of half-maximal effect). The method in brief:
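HEK293 cells expressing hNpr2 and a GloSensor cGMP luciferase sensor, 1500/well, preloaded 2 h with 2% GloSensor reagent, compound 30 min, then 1 nM hNppC for 20 min. Antagonism from luminescence after versus baseline pre-read; LOPAC in 1:5 titrations.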

Test [9] is described as follows: qHTS Assay for Identifying Gametocytocidal Compounds (AID 743244).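 For max response: % is set by controls: 0 for no effect and ±100 for the full control effect; actives lower the fluorescent signal which means gametocytes are killed.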 Note: potency is the fitted concentration of half-maximal effect. As to conditions: P. falciparum 3D7 stage III-V gametocytes, alamarBlue, 72 h; max response: hits give low values. The gist of the method:
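Viability read-out was resazurin reduction (alamarBlue, 24 h) measured at Ex 525/Em 598 nm. Beforehand, late-stage (III-V) 3D7 P. falciparum gametocytes at 20,000 cells/well were incubated with compound 72 h at 37C under 5% CO2.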

A short description of test [10]: qHTS assay for cell viability of HEK293 cells (AID 743288). Note: potency is the fitted concentration of half-maximal effect; nearly all actives have a fitted effect of over 50% in size. As to conditions: ATP luminescence (CellTiter-Glo), 18 h; max response: hits give low values. The gist of the method: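 HEK293 parental, 2,000 cells/well; ≥5 h pre-incubation 37 C; pintool compound addition; 18 h, 37 C; CellTiter-Glo 30 min RT; luminescence read.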
A short description of test [11]: qHTS assay for cell viability of the p53RE-bla HCT-116 cell line (AID 743292). Note: potency is the fitted concentration of half-maximal effect; nearly all actives have a fitted effect of over 55% in size. The gist of the method: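 Intracellular ATP of p53RE-bla HCT-116 cells measured by luciferase luminescence following 16 h compound incubation at 37 C; DMSO-only wells served as vehicle controls.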

Molecules are shown by their SMILES. Values without a mark were called inactive. Inconclusive results are not listed. The source made the active and inactive calls. Unless noted, calls come from the whole dose curve; as a rule, active = well fitted curve in the direction sought with a large enough effect; inconclusive = small, poorly fitted or top-dose-only effect, or another doubt; inactive = no such curve, though single readings can be large; an effect the other way counts as inactive or inconclusive. Residues, ends and D or L forms follow the SMILES beside them. *: point of attachment. Cbz = O=C(OCc1ccccc1)*

T1 sequence (P35557 whole entry, looked up): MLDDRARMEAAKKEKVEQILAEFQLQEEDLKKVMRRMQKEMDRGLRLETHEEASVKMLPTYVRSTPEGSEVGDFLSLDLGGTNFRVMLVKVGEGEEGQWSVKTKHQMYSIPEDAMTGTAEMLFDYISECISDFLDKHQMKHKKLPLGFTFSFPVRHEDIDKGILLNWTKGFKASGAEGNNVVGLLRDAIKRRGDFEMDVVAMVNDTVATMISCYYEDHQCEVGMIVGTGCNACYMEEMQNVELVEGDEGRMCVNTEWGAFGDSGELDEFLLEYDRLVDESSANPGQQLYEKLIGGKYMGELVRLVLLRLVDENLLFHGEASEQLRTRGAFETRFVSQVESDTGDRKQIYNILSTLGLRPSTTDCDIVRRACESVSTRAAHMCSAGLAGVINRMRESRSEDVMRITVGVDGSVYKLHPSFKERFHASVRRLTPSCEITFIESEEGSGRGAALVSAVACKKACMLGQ
T1 sequence (Q14397 whole entry, looked up): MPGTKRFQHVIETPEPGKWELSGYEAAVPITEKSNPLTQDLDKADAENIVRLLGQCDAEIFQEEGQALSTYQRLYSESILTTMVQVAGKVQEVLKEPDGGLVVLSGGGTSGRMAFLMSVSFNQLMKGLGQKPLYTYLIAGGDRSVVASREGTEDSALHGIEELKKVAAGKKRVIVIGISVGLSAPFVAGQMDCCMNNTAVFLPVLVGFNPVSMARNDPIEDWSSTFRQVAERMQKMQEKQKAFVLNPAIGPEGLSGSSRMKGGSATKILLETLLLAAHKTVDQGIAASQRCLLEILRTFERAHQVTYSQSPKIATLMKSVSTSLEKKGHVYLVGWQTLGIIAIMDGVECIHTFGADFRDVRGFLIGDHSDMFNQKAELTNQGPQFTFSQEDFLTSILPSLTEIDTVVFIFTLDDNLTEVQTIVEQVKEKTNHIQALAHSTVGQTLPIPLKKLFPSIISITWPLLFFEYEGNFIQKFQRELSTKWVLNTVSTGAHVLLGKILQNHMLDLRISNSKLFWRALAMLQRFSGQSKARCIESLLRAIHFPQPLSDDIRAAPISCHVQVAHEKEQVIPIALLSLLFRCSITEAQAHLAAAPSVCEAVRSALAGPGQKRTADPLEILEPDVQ
Sequence of Atrial natriuretic peptide receptor 2 (Homo sapiens) (P20594 whole entry, looked up): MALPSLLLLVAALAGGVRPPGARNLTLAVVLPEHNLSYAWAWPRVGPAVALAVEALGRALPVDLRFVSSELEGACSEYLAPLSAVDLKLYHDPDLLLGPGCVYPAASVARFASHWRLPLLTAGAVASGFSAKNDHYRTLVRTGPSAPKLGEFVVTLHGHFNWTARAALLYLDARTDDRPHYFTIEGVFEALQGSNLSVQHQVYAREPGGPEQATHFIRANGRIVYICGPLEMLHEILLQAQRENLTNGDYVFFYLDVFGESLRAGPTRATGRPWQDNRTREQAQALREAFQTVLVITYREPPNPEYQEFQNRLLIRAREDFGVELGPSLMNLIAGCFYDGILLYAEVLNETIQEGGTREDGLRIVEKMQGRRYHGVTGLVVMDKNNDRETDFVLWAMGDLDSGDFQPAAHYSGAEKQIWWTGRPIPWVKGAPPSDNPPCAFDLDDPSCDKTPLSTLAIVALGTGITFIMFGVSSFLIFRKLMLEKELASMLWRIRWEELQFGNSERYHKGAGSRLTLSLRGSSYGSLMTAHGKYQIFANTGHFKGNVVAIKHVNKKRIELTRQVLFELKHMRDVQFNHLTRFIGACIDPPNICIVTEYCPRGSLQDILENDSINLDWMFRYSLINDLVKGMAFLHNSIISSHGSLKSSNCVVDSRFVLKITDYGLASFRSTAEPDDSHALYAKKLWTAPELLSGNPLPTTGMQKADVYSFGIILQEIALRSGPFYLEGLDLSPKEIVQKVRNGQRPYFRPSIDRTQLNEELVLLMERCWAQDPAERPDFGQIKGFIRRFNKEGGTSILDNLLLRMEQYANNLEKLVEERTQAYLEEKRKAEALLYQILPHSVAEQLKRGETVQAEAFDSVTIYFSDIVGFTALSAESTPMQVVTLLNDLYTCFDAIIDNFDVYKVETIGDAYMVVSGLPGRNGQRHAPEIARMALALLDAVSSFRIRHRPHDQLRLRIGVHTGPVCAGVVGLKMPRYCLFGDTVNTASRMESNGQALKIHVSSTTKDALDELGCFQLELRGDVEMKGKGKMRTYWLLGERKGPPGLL

Regarding `Cc1nc(N=Nc2ccc(C(=O)O)cc2)c(COP(=O)(O)O)c(C=O)c1O`, the Potency entry in test [1], in test [2], in test [3], in [4], in [5] and in test [6] was “inactive” each time. For the same molecule, in test [7], the Potency entry is “inactive”.

For `CCC1(O)CC2CN(CCc3c([nH]c4ccccc34)[C@@](C(=O)OC)(c3cc4c(cc3OC)N(C)C3[C@]45CCN4CC=C[C@@](CC)([C@@H](OC(C)=O)[C@]3(O)C(=O)OC)[C@H]45)C2)C1` (some centres not stated), the Potency result in [1], in [2], in [3], in test [4], in test [5] and in test [6] was “inactive” in each case. In test [8], the Potency result was “inactive”.

For the molecule `CCCCCCC/C=C\CCCCCCCCC(=O)O`, the Potency entry in [1], in [2], in test [3], in test [4], in test [5] and in test [6] was “inactive” each time. In test [8], the Potency result was “inactive”. The max response in [9] is 37.6%.

As to `CC(C)(C)c1ccc(/C=C/C(=O)Nc2ccc3c(c2)OCCO3)cc1`, the Potency entry in test [1], in test [2], in [3], in test [4] and in test [7] was “inactive” throughout. Moreover, the max response in test [9] was 13.4%. Moreover, the Potency was 16.5 µM (active) in test [5] and 23.9 µM (active) in test [6].

For the molecule `Cc1nc2n(c(=O)c1CCN1CCC(c3noc4cc(F)ccc34)CC1)CCCC2O` (configuration not stated), the Potency result in [1], in test [2], in [3], in test [4], in test [5] and in test [6] was “inactive” each time. Besides, the Potency result in [7] was “inactive”. Moreover, in test [9], the max response is 7.08%.

As to `CC(C)[C@H](NC(=O)OCc1ccccc1)C(=O)N[C@H](C=O)Cc1ccccc1` (Cbz-Val-Phe-aldehyde), the Potency entry in test [1], in [2], in [3], in test [4], in test [5] and in [6] was “inactive” throughout. For the same molecule, in test [8], the Potency result was “inactive”. Also, the max response in test [9] was 7.9%.

On to `CC(=O)NNC(=O)N1Cc2ccccc2Oc2ccc(Cl)cc21`, for which the Potency result in test [1], in test [2], in test [3], in test [4], in test [5] and in test [6] was “inactive” each time. The Potency entry in test [7] is “inactive”. Also, in test [9], the max response was 7.75%.

For the molecule `O=c1cc(O)cc(/C=C/c2ccc(O)c(O)c2)o1`, the Potency result in [1], in [2], in test [3], in test [4], in [5] and in [6] was “inactive” each time. The Potency result in [7] was “inactive”.

With `N#CC(C#N)=C(N)/C(C#N)=C/c1ccc(O)cc1`, the Potency result in test [1], in test [2], in test [3], in test [4], in [5] and in [8] was “inactive” throughout. Moreover, the Potency result in [7] is “inactive”. The max response in test [9] is 11.4%.

Regarding `N#CC(=C(\N)Sc1ccccc1N)/C(C#N)=C(/N)Sc1ccccc1N`, the Potency entry in [1], in [2], in test [3], in test [4], in test [8] and in test [7] was “inactive” throughout. Also, the Potency in test [5] was 18.5 µM (active).

As for `Fc1ccc(CN(C2=NCCN2)c2c(Cl)cccc2Cl)cc1`, the Potency result in test [1], in [2], in test [3], in [4], in [5] and in test [6] was “inactive” in each case. Besides, in test [9], the max response is -2.54%.

On to `O=c1oc(Cl)c(Cl)c2ccccc12`, for which the Potency entry in [1], in [2], in test [3], in test [4] and in test [7] was “inactive” each time. In addition, the Potency in [5] and in test [8] was 13.1 µM (active) each time.

On to `Nc1ccc(-c2nc3ccc(-c4nc5ccc(N)cc5[nH]4)cc3[nH]2)cc1`, for which the Potency result in test [1], in test [3], in test [4], in test [5], in test [8] and in test [7] was “inactive” in each case.

Consider `NOCC(=O)O`, for which the Potency result in test [2], in [3], in test [4], in [5], in test [8] and in [7] was “inactive” each time. For the same molecule, the max response in [9] was -2.42%.

`Nc1ncnc2c1ncn2C1CCCC1`: the Potency entry in test [1], in test [2], in test [3], in test [4], in test [5] and in test [8] was “inactive” throughout. Moreover, in test [7], the Potency result was “inactive”. Also, the max response in test [9] is 29.2%.

For the molecule `O=C(O)/C=C/c1cnc[nH]1`, the Potency result in [1], in [2], in test [3], in test [4], in test [5] and in [8] was “inactive” in each case. For the same molecule, the Potency result in test [7] is “inactive”. Besides, the max response in test [9] was 8.66%.

On to `CCCC(=O)NCCc1c2n(c3ccc(OC)cc13)CCCc1ccccc1-2`, for which the Potency result in [1], in test [2], in test [3], in test [4], in test [5] and in test [8] was “inactive” throughout. In addition, the Potency entry in [7] is “inactive”. Also, the max response in test [9] is 19.4%.

With `[N-]=[N+]=Nc1ccc(C(=O)CSC[C@H](NC(=O)CC[C@H](N)C(=O)O)C(=O)NCC(=O)O)cc1`, the Potency result in [1], in [2], in test [3], in test [4], in test [5] and in [8] was “inactive” throughout. Further, the Potency result in test [7] is “inactive”. Also, the max response in [9] was 27%.

Take `NC(=O)CC[C@H](N)C(=O)O`: the Potency result in [1], in test [2], in [3], in test [4], in test [5] and in test [6] was “inactive” in each case. In addition, in [9], the max response was -4.4%.

As for `CC[C@@H]1Cc2cc(O)ccc2C2=C1c1ccc(O)cc1C[C@H]2CC`, the Potency result in test [2], in test [3], in test [4], in [8] and in [7] was “inactive” throughout. The Potency is 3.55 µM (active) in [9], 50.1 µM (active) in test [10], 70.8 µM (active) in [11] and 20.7 µM (active) in [5].

As to `OC1(c2ccc(Cl)cc2)CCN(Cc2c[nH]c3ccccc23)CC1`, the Potency result in test [2], in [3], in test [4], in [5] and in test [6] was “inactive” each time.

As to `COc1ccc(-c2ccc(N)[n+](CCCC(=O)O)n2)cc1`, the Potency result in test [1], in test [2], in test [3], in [4], in test [5] and in test [8] was “inactive” throughout. Besides, the Potency result in [7] is “inactive”. Further, the max response in [9] is 23.8%.

As to `COc1ccc(C(=O)NCc2cccnc2)cc1C(=O)NCc1cccnc1`, the Potency result in [1], in test [2], in [3], in test [4], in test [5] and in test [8] was “inactive” in each case. For the same molecule, the Potency entry in [7] was “inactive”. Besides, in test [9], the max response is 22.9%.

Take `CC[C@H](NC(=O)c1c(C)c(-c2ccccc2)nc2ccccc12)c1ccccc1`: the Potency entry in test [2], in test [3], in [4], in [5], in test [8] and in test [7] was “inactive” throughout.

Take `CCCCCC(O)CCCC(=O)O` (configuration not stated): the Potency entry in test [2], in test [3], in test [4], in test [5], in test [8] and in test [7] was “inactive” in each case. Besides, in test [9], the max response was -4.98%.

On to `O=c1cc(-c2ccccc2)[nH]c2nc(Cl)ccc12`, for which the Potency result in test [1], in test [3], in test [4], in [5], in test [8] and in [7] was “inactive” each time. Further, the max response in test [9] was -6.09%.
